Assays:
Experiment in all cases: log2 ratio of Biotin-Ahx-Ub-VS probe labelling (fragment/DMSO); higher = less target engagement (more negative = stronger competition), active = hit call of the paper (q ≤ 0.05, log2 ratio ≤ -1)
Settings in all cases: compound concentration: 200 uM; treatment time: 3 h
USP34 = USP34 (UniProt Q70CQ2)
In short: (§1)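 HEK293T lysate, 495 µg per sample in Tris/CHAPS/IGEPAL buffer with protease inhibitors, was treated in triplicate with fragment at 200 µM or vehicle for 3 h and then with Biotin-Ahx-Ub-VS at 0.5 µM final for 1 h. Labelled DUBs were NeutrAvidin-enriched, digested with LysC and trypsin, and run by diaPASEF LC-MS/MS. Spectronaut label-free quantities were global-median-normalised, and values are average log2 fragment/vehicle ratios by unpaired t-test on proteins with ≥2 unique peptides.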

USP36 = target: T1, USP36 (UniProt Q9P275)
T1 sequence (whole entry): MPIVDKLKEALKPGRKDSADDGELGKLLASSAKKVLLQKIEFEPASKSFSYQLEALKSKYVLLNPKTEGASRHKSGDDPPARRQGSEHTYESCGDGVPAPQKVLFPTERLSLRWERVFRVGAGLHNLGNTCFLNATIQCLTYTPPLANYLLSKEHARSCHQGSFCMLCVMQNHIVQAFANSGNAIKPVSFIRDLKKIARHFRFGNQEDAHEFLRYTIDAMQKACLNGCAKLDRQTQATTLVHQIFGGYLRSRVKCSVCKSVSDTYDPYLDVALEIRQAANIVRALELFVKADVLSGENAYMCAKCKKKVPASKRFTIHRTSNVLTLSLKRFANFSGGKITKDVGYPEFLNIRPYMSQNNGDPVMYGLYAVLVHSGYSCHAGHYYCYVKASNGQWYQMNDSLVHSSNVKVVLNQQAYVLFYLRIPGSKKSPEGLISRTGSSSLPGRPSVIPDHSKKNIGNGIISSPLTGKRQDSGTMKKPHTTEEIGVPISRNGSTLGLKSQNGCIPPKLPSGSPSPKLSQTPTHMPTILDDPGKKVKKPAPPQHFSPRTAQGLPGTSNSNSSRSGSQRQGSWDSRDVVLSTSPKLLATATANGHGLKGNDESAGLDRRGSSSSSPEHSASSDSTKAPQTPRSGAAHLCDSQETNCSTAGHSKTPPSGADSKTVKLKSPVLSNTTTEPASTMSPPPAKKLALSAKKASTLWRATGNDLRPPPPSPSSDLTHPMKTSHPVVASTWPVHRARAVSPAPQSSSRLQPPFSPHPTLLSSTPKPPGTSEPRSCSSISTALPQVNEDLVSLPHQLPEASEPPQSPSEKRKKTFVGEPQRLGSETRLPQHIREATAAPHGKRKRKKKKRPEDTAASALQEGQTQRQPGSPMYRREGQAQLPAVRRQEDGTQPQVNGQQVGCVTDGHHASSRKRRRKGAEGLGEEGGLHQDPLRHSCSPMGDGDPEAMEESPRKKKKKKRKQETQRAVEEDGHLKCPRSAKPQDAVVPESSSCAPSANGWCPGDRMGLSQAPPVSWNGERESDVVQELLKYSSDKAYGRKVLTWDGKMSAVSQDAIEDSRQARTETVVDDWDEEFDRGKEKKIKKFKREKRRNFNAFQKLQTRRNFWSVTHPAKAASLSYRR
In short: as §1

USP38 = target: T2, USP38 (UniProt Q8NB14)
T2 sequence (whole entry): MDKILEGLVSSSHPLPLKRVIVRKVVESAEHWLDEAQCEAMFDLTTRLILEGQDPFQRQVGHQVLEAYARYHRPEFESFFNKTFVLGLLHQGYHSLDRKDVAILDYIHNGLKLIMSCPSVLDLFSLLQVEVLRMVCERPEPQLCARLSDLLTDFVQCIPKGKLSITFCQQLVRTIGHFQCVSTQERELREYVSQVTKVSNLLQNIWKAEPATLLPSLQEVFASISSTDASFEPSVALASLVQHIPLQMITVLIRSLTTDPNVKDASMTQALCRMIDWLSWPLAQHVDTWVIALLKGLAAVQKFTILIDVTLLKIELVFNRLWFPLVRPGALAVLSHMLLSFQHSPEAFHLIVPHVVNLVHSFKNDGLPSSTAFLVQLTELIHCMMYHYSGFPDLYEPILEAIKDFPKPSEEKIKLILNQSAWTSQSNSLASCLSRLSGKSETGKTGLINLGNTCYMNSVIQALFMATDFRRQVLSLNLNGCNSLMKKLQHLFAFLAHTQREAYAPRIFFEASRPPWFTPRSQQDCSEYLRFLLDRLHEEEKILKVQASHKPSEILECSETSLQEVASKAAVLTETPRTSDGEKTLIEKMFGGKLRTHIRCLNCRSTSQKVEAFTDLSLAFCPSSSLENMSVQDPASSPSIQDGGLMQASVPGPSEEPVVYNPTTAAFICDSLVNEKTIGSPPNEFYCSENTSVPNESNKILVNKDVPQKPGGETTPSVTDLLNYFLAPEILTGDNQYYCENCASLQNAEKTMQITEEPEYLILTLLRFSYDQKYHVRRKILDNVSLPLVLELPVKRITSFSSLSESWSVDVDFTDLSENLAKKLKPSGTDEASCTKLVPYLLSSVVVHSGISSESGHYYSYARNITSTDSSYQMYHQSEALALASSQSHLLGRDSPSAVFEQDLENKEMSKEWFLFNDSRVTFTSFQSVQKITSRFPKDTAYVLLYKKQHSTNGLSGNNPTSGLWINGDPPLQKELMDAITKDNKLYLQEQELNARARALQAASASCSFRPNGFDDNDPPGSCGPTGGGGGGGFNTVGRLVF
In short: as §1

USP39 = target: T3, USP39 (UniProt Q53GS9)
T3 sequence (whole entry): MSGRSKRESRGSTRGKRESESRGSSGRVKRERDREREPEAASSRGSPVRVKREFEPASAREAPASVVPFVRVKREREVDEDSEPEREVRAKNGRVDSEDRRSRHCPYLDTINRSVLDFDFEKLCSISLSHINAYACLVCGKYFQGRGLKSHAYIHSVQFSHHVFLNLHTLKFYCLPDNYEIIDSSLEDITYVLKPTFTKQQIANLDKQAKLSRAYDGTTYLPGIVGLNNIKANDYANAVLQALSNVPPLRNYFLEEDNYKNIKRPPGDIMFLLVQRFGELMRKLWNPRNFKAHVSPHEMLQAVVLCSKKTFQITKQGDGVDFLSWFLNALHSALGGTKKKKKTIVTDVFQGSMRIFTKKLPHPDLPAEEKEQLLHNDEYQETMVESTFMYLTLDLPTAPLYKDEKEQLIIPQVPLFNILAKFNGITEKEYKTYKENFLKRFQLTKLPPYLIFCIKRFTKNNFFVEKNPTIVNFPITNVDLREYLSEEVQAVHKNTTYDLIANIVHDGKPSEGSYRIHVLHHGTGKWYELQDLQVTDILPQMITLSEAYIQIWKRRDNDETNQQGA
In short: as §1

USP4 = target: T4, USP4 (UniProt Q13107)
T4 sequence (whole entry): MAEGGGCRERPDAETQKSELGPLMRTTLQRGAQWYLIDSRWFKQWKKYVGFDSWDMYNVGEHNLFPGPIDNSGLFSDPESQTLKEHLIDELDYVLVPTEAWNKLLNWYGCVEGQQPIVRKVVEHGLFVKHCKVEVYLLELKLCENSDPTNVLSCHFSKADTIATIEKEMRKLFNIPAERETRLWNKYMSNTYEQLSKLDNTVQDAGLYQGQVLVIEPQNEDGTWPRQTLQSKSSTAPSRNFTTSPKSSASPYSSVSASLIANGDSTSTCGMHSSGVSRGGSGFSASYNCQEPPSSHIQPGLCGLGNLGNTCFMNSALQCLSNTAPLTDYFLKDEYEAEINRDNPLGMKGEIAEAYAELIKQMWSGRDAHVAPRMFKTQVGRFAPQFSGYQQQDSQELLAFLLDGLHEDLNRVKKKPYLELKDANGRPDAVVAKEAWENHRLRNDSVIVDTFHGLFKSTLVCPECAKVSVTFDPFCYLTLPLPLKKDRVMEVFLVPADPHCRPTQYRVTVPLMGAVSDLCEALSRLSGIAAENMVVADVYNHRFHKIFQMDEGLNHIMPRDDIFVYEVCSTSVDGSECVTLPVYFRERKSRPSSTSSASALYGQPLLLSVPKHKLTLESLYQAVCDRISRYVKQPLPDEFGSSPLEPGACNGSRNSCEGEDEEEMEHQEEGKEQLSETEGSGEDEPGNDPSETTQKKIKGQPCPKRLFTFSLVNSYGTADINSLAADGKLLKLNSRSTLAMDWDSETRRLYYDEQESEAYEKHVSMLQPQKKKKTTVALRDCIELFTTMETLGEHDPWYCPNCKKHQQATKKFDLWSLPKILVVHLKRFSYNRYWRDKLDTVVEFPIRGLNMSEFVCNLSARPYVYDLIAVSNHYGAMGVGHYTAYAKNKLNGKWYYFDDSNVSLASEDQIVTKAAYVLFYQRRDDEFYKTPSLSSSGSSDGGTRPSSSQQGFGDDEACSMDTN
In short: as §1

Measured: log2 ratio of Biotin-Ahx-Ub-VS probe labelling

Sequence of USP34 (Q70CQ2 whole entry, the tested form may be a part): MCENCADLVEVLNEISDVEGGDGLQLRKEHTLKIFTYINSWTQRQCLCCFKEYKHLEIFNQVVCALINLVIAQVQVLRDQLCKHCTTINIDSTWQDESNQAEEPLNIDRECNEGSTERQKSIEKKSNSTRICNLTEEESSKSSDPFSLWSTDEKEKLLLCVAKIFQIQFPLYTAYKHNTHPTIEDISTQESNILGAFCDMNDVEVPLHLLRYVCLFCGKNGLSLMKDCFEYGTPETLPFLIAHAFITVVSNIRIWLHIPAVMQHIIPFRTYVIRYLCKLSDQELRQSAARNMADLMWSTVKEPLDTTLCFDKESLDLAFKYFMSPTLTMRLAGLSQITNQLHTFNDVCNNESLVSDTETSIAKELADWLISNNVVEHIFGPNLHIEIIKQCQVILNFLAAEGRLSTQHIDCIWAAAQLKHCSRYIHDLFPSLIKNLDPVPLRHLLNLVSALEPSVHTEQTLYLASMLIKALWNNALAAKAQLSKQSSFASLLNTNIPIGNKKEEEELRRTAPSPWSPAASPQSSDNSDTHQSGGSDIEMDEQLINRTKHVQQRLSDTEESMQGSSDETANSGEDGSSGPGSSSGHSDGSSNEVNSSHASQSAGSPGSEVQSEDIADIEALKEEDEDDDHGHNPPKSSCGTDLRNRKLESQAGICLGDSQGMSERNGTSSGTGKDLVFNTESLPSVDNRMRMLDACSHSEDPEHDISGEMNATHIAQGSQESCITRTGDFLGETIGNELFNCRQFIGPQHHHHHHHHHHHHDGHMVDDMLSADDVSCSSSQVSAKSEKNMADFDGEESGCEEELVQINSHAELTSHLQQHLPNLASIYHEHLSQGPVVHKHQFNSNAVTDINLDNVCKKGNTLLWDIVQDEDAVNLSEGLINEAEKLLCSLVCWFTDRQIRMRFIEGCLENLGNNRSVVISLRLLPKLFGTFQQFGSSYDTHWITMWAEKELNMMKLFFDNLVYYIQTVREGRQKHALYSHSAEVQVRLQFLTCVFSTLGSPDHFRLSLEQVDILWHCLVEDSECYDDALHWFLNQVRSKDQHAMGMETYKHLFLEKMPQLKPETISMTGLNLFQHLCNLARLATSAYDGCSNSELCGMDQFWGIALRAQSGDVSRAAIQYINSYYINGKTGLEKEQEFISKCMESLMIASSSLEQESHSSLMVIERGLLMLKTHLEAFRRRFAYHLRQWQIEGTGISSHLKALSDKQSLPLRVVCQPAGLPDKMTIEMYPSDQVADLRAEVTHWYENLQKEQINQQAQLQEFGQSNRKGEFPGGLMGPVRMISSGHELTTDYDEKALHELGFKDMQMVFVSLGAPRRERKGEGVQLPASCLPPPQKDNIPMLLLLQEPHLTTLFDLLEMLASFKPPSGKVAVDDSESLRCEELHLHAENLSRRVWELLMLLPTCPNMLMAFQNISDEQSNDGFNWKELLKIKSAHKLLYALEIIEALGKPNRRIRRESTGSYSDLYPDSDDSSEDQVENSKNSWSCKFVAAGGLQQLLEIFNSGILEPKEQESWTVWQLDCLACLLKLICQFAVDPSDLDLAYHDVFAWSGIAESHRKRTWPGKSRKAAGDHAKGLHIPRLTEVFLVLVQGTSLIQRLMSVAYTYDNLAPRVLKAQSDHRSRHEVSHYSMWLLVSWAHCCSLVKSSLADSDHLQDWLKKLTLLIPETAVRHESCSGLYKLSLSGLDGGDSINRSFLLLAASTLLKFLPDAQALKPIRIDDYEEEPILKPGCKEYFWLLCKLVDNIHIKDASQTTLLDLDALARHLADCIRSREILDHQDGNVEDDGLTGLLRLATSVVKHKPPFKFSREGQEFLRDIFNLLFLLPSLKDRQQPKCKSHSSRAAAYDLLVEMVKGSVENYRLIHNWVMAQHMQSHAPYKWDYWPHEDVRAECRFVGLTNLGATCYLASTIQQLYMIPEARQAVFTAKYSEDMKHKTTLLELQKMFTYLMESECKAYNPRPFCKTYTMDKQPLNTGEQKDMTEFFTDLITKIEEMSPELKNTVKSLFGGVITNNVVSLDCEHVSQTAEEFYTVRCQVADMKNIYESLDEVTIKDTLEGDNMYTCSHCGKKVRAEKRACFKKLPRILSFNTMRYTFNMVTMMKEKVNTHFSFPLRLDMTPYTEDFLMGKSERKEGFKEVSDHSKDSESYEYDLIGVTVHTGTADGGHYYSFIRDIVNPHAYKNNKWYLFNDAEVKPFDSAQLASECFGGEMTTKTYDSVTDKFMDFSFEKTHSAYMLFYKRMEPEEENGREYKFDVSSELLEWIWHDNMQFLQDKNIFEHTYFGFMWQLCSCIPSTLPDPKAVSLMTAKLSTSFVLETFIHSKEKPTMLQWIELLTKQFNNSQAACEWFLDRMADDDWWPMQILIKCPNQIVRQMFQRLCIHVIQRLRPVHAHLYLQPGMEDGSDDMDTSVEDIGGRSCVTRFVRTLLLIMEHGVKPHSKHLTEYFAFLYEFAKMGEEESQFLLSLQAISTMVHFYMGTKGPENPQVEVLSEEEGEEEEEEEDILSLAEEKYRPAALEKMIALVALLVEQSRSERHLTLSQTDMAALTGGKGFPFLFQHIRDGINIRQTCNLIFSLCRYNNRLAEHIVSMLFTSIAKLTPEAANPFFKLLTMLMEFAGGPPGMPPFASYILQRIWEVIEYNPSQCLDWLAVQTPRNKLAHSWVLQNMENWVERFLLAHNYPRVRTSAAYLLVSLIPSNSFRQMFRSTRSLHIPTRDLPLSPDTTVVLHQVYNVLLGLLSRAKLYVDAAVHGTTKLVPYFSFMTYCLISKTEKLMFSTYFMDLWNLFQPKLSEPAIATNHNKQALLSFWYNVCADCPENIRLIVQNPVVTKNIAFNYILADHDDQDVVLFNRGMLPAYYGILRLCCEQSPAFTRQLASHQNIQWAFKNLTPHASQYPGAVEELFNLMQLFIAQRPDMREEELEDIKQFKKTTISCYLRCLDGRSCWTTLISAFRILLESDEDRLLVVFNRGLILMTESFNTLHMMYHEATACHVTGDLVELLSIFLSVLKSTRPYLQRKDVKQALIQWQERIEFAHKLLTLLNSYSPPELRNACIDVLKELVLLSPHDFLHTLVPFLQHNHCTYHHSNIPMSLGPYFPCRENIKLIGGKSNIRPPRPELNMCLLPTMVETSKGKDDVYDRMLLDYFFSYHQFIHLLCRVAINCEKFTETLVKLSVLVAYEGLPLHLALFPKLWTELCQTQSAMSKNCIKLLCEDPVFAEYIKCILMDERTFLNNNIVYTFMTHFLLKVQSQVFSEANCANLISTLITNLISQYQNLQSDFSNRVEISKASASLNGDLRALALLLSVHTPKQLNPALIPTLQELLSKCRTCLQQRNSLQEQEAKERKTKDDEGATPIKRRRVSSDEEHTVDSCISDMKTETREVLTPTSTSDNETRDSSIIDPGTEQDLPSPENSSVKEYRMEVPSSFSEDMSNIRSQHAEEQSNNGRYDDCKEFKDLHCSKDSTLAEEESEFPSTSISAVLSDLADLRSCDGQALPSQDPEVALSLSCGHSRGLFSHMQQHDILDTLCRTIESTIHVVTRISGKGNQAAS

Cc1ccc(N2CCC(NC(=O)CCl)C2=O)cc1 (stereo not given)
inactive: USP34 0.132 | USP36 -0.156 | USP38 0.0543 | USP39 0.064 | USP4 0.0879

— the supplement of paper PMC11732987, “Enantioselective OTUD7B fragment discovery through chemoproteomics screening and high-throughput optimisation” (Communications Chemistry, 2025)
